In PubChem BioAssay AID504847 (National Center for Advancing Translational Sciences (NCATS), 2011):
Several values for one entry are separate records, joined by “and”; a condition that tells them apart may be missing. Equal values may be shown once. About 3,700 (0.93%) of roughly 400,000 compounds were called active. Roughly 3% stayed inconclusive and do not appear here. This excerpt belongs to a sample that is enriched for actives. A number with no mark means an inactive call. Calls come from the whole dose curve; as a rule, active = well fitted inhibition curve with a large enough effect; inconclusive = small, poorly fitted or top-dose-only effect, or another doubt; inactive = no such curve, though single readings can be large or run the other way.

Molecular target: Vitamin D3 receptor (Homo sapiens) (UniProt P11473)
Sequence (P11473 whole entry, looked up): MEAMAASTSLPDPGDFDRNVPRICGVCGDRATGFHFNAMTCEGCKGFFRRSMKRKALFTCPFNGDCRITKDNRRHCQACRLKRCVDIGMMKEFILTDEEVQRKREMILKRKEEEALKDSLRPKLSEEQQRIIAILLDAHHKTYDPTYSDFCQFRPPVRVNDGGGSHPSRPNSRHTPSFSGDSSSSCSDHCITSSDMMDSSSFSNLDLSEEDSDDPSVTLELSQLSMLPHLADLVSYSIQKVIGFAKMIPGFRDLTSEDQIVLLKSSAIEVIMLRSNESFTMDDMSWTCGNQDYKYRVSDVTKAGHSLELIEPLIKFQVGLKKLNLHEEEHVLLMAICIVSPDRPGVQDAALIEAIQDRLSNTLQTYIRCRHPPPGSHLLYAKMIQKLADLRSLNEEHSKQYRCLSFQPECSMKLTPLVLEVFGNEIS
Assay: Inhibitors of the vitamin D receptor (VDR): qHTS
Conditions: VDR-SRC2-3 peptide fluorescence polarization, 2 h; max response, negative = inhibition: active compounds read low
Outline: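 Measured by FP: displacement of SRC2-3 coactivator peptide from VDR by library compounds, following a two-hour ambient incubation.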
% is set by controls: 0 for no effect and ±100 for the full control effect; potency is the fitted concentration of half-maximal effect.

| SMILES | max response, negative = inhibition | Potency |
| --- | --- | --- |
| C[C@]12O[C@H](C[C@@]1(O)C(=O)O)n1c3ccccc3c3c4c(c5c6ccccc6n2c5c31)CNC4=O | 0.321% |  |
| C=CCN1C(=O)NC(=O)/C(=C/c2ccc(OCC(=O)Nc3ccc(C)cc3)cc2)C1=O |  | 70.8 µM (active) |
| Nc1ccc(-c2ccc(N)c(N)c2)cc1N | 7.8% |  |
| C[C@H]1CC[C@@]2(NC1)O[C@@H]1C[C@H]3[C@@H]4CC=C5C[C@@H](O)CC[C@]5(C)[C@@H]4CC[C@]3(C)[C@@H]1[C@@H]2C | -0.658% |  |
| CC(C)(Cc1c[nH]c2ccc(Cl)cc12)NCCOc1ccccc1OCC1CC1 | -1.04% and 2.67% |  |
| Cc1cccc([C@H](C)c2cnc[nH]2)c1C | 7.28% |  |
| N#Cc1c(Cl)c(Cl)c(Cl)c(C#N)c1Cl |  | 0.794 µM (active) |
| CC[N+]1(CCOC(=O)C(O)(c2ccccc2)c2ccccc2)CCCCC1 | 4.12% |  |
| O=C(Nc1cccc(F)c1)N1CC[C@@]2(CCCN(C(=O)Oc3ccccc3)C2)C1 | 2.93% |  |
| COc1ccc(C2Oc3c(I)c(OC)cc(OC)c3CC2O)cc1OC (stereo not drawn) | -4.29% |  |
| Cc1ccnc(-n2c(C)cc(/C=C3\C(=O)NC(=S)N(C)C3=O)c2C)c1 |  | 39.8 µM (active) |
| CN1CCCC(=C(c2cccs2)c2cccs2)C1 | 3.88% |  |
| COC(=O)C1=C(c2ccccc2)C[C@@H]2CC[C@H]1N2C(=O)NCc1ccco1 | -7.95% |  |
| C[C@@H]1C[C@@H]2O[C@H]2/C=C\C=C\C(=O)Cc2c(Cl)c(O)cc(O)c2C(=O)O1 | -4.25% |  |
| NC[C@H](O)c1ccc(O)cc1 | 6.55% |  |
| COc1ccc2c3c1O[C@H]1C[C@@H](O)C=C[C@@]31CCN(C)C2 | 4.74% and -11.8% |  |
| CC[N+](C)(CC)CCC[n+]1c(-c2ccccc2)c2cc(N)ccc2c2ccc(N)cc21 |  | 8.91 µM (active) |
| CC[C@@H]1CN2CC[C@@H]1C[C@H]2[C@H](O)c1ccnc2ccc(OC)cc12 | 3.71% |  |
| C[C@@H]1C[C@H]2CC[C@H](O2)[C@H](C)C(=O)O[C@@H](C)C[C@@H]2CC[C@@H](O2)[C@@H](C)C(=O)O[C@H](C)C[C@H]2CC[C@H](O2)[C@H](C)C(=O)O[C@@H](C)C[C@@H]2CC[C@@H](O2)[C@@H](C)C(=O)O1 | 8% |  |
| C[C@@]12CC[C@H]3[C@@H](CC[C@]4(O)C[C@H](O)CC[C@@]34C=O)[C@]1(O)CC[C@@H]2C1=CC(=O)OC1 | 6.85% |  |
| O=c1[nH]c(O)c(C=Nc2cc(F)cc(F)c2)c(=O)[nH]1 | -6.29% |  |
| C[C@]12CC[C@H](O)C[C@@H]1CC[C@H]1[C@H]2CC[C@]2(C)C(=O)CC[C@@H]12 | -9.44% and 0.624% and 3.94% |  |

| SMILES | max response, negative = inhibition | Potency |
| --- | --- | --- |
| COc1ccc(CN2C(=O)NC(=O)/C(=C\c3ccc(OC)c(OC)c3OC)C2=O)cc1 |  | 70.8 µM (active) |
| C1CC[C@H]([C@@]23C[C@H](C[C@H]4CCCN[C@H]42)[C@@H]2CCCCN2C3)NC1 | 1.42% |  |
| CC(=O)NBr | -2.36% |  |
| CO[C@H]1[C@@H](O)[C@@H](C)O[C@H](O[C@H]2[C@H](Oc3cccc4c(O)c5c(=O)oc6ccc(C)c7c(=O)oc(c34)c5c67)O[C@H](C)[C@H](O)[C@@H]2O)[C@@H]1O | 14.9% |  |
| Cc1ccc2c(c1)=C/C(=C\c1c(O)[nH]c(=O)[nH]c1=O)C(=O)N=2 |  | 89.1 µM (active) |
| CN1C2CC3CC1C(O3)C2O (stereo not drawn) | -5.48% |  |
| CCC(C)C(=O)O[C@@H]1C[C@@]2(C)C(c3ccoc3)OC(=O)CC23OC2(C)O[C@@]14[C@@]1(C)C(CC(=O)OC)C5(C)CC1(O)C(O)(C5OC(=O)C1(C)OC1C)C(OC(C)=O)[C@@]34O2 (stereo partly drawn) | -0.0436% |  |
| CCN1C[C@@]2(COC)CC[C@H](OC)[C@]34[C@@H]1[C@]1(OCO[C@@]15C[C@@H](OC)C1C[C@H]3[C@H]5[C@@H]1OC)[C@H](O)[C@@H]24 | 1.56% |  |
| C=CCN1CCC23c4c5ccc(O)c4O[C@H]2C(=O)CC[C@@]3(O)C1C5 (stereo partly drawn) | -0.103% and 4.39% |  |
| COc1ccccc1-c1[se]c2ccccc2c1I | -10.1% |  |
| CCC(=O)c1ccc(OCC(=O)N2CCN(CC(=O)Nc3ccc(C)cc3)CC2)cc1 | 0.567% |  |
| c1csc(CN2CCCC3(CCNCC3)C2)n1 | -8.79% |  |
| Cc1ccc(-n2c(/C=C/c3cccc(C(F)(F)F)c3)nc3ccccc3c2=O)cc1 | 9.47% |  |
| O=C1NC(=O)N(c2ccccc2)C(=O)/C1=C/c1ccc([N+](=O)[O-])s1 |  | 50.1 µM (active) |
| C=CCN1CCC2(C)c3cc(O)ccc3CC1[C@@H]2C (stereo partly drawn) | 1.58% |  |
| Cc1ccc(NC(=O)N(Cc2ccc3c(c2)OCO3)C2CCN(Cc3ccccc3)CC2)cc1F | 4.08% |  |
| NS(=O)(=O)c1ccc(CCNC(=O)c2ccc(Cl)c(S(=O)(=O)N3CCCCCC3)c2)cc1 | 6.51% |  |
| CCNC[C@H](O)c1cccc(O)c1 | -1.81% |  |
| CCN1C[C@]2(COC)C(O)C[C@H](OC)[C@@]34C5C[C@]6(O)C(OC)C(O)[C@](OC(C)=O)(C5C6OC(=O)c5ccccc5)C(C(OC)C23)C14 (stereo partly drawn) | 4.87% |  |
| CC(=O)OC1C2CCC3C1(CC(O)[C@@]1(O)[C@@H](CC(O)C1(C)C)[C@]3(C)O)C[C@@]2(C)O (stereo partly drawn) | 0.185% |  |
| c1csc(CN2CC3(CCNCC3)C2)n1 | 2.29% |  |
